Consider six compounds from PubChem BioAssay (NCI).

The panel holds about 83,000 compounds, 20% with a hit somewhere; the sample as a whole holds those more often.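 A percent growth of 40 corresponds to 60% growth inhibition; 0 means no net growth; -100 means all cells died. Active threshold: below 10.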 Values without a mark were called inactive. Calls of active or inactive are those of the source.

Among the test systems are HCT-15 colon; HT29 colon; SNB-75 CNS; SNB-19 CNS; PC-3 prostate; SK-MEL-5 melanoma; UACC-62 melanoma; LOX IMVI melanoma; SK-MEL-28 melanoma; SK-MEL-2 melanoma; EKVX NSCLC; SN12C renal; UO-31 renal; TK-10 renal; A498 renal; MOLT-4 leukemia.
Test in all cases: NCI-60 one-dose screen, 48 h (100 = growth as untreated, 0 = no growth, -100 = all killed)
The subject of the next assay is U251 CNS. Particulars: 10 µM unless noted.
The test system of a further assay is ACHN renal. As to conditions: 10 µM unless noted.
In another assay the test system is CAKI-1 renal. Particulars: 10 µM unless noted.
The test system of a further assay is CCRF-CEM leukemia. As to conditions: 10 µM unless noted.

Take `C=C(CN1CC=CCC1)[C@@H]1CC[C@]2(COC(C)=O)CC[C@]3(C)[C@H](CC[C@@H]4[C@@]5(C)CC[C@H](O)C(C)(C)[C@@H]5CC[C@]43C)[C@@H]12`: the growth is 101% in the assay with HCT-15 colon (10 µM unless noted); 79.7% in the assay on HT29 colon (10 µM unless noted); 98.9% with SNB-75 CNS (10 µM unless noted); 97.1% in the assay on SNB-19 CNS (10 µM unless noted); 92.8% with U251 CNS; 79.6% with PC-3 prostate (10 µM unless noted). Further, the growth in the assay on SK-MEL-5 melanoma (10 µM unless noted) was 99.3%; with UACC-62 melanoma (10 µM unless noted), 92.3%; in the assay with LOX IMVI melanoma (10 µM unless noted), 100%; in the assay with SK-MEL-28 melanoma (10 µM unless noted), 105%; in the assay on SK-MEL-2 melanoma (10 µM unless noted), 104%; in the assay on EKVX NSCLC (10 µM unless noted), 109%. Further, the growth with SN12C renal (10 µM unless noted) was 97.8%; with UO-31 renal (10 µM unless noted) it was 89.4%; in the assay on TK-10 renal (10 µM unless noted), 113%; with ACHN renal, 99.8%; in the assay with CAKI-1 renal it was 107%; in the assay with A498 renal (10 µM unless noted) it was 116%. For the same compound, the growth in the assay on CCRF-CEM leukemia is 85.4%; in the assay with MOLT-4 leukemia (10 µM unless noted) it was 92.4%.

As to `N#Cc1cc(-c2ccnc(Nc3ccc(NC(=O)CCl)cc3)n2)ccc1N1CCCC1`, the growth is -45.7% (active) with HCT-15 colon (10 µM unless noted); -56.9% (active) in the assay on HT29 colon (10 µM unless noted); -17.5% (active) in the assay with SNB-75 CNS (10 µM unless noted); 5.98% (active) in the assay on SNB-19 CNS (10 µM unless noted); -33.1% (active) in the assay on U251 CNS; 8.3% (active) in the assay on PC-3 prostate (10 µM unless noted). For the same compound, the growth in the assay on SK-MEL-5 melanoma (10 µM unless noted) was -96% (active); in the assay with UACC-62 melanoma (10 µM unless noted), -71.3% (active); in the assay with LOX IMVI melanoma (10 µM unless noted) it was -84.8% (active); with SK-MEL-28 melanoma (10 µM unless noted), -52.4% (active); in the assay on SK-MEL-2 melanoma (10 µM unless noted), -39.9% (active); with EKVX NSCLC (10 µM unless noted), 12%. The growth in the assay on SN12C renal (10 µM unless noted) is -39.4% (active); in the assay with UO-31 renal (10 µM unless noted) it was -71.9% (active); in the assay on TK-10 renal (10 µM unless noted), 9.16% (active); in the assay with ACHN renal it was -24.6% (active); with CAKI-1 renal, -40.4% (active); in the assay on A498 renal (10 µM unless noted), 16.1%. Also, the growth in the assay with CCRF-CEM leukemia is 0.0905% (active); with MOLT-4 leukemia (10 µM unless noted), -7.09% (active).

Turning to `CC(=O)/C=C/c1ccc(OCc2ccc(C(C)(C)C)cc2)cc1`, the growth with HCT-15 colon (10 µM) was 64.7%; in the assay with HCT-15 colon (100 µM), 22.2%; in the assay with HT29 colon (10 µM) it was 42.4%; in the assay with HT29 colon (100 µM) it was 8.01% (active); in the assay on SNB-75 CNS (10 µM), 94.7%; in the assay on SNB-75 CNS (100 µM) it was -11.6% (active). Moreover, the growth with SNB-19 CNS (10 µM) was 98.5%; in the assay on SNB-19 CNS (100 µM), 28.5%; in the assay on PC-3 prostate (10 µM), 79.1%; in the assay with PC-3 prostate (100 µM), 14%; with SK-MEL-5 melanoma (10 µM), 50.3%; in the assay on SK-MEL-5 melanoma (100 µM), -6.85% (active). Further, the growth is 74.2% in the assay on UACC-62 melanoma (10 µM); -3.4% (active) in the assay on UACC-62 melanoma (100 µM); 62.3% with LOX IMVI melanoma (10 µM); 32% in the assay on LOX IMVI melanoma (100 µM); 85.5% with SK-MEL-28 melanoma (10 µM); -1.32% (active) in the assay with SK-MEL-28 melanoma (100 µM). For the same compound, the growth in the assay on SK-MEL-2 melanoma (10 µM) is 91.5%; in the assay with SK-MEL-2 melanoma (100 µM), -21.6% (active); in the assay with EKVX NSCLC (10 µM), 95.1%; with EKVX NSCLC (100 µM), 24.8%; with SN12C renal (10 µM), 80%; in the assay on SN12C renal (100 µM), 28.1%. In addition, the growth in the assay on UO-31 renal (10 µM) is 68.6%; in the assay with UO-31 renal (100 µM), 14.8%; with TK-10 renal (10 µM), 111%; in the assay with TK-10 renal (100 µM) it was 55.1%; in the assay on ACHN renal, 82.6%; with A498 renal (10 µM) it was 80.4%. Further, the growth was -94.2% (active) with A498 renal (100 µM), 28% [100 µM] in the assay with CCRF-CEM leukemia, 68.3% in the assay with MOLT-4 leukemia (10 µM) and 13.1% in the assay with MOLT-4 leukemia (100 µM).

For the compound `CC1(Cc2ccccc2)CC2=C(C(=O)O1)C(c1ccccc1)NC(=O)N2` (centres undefined), the growth with HCT-15 colon (10 µM unless noted) was 106%; in the assay on HT29 colon (10 µM unless noted) it was 96.8%; with SNB-75 CNS (10 µM unless noted) it was 79.3%; with SNB-19 CNS (10 µM unless noted), 89.4%; with U251 CNS it was 104%; in the assay with PC-3 prostate (10 µM unless noted) it was 92%. The growth with SK-MEL-5 melanoma (10 µM unless noted) is 95%; in the assay with UACC-62 melanoma (10 µM unless noted) it was 91.5%; in the assay on LOX IMVI melanoma (10 µM unless noted), 95.3%; with SK-MEL-28 melanoma (10 µM unless noted), 116%; in the assay with SK-MEL-2 melanoma (10 µM unless noted), 107%; in the assay with EKVX NSCLC (10 µM unless noted), 98.7%. Further, the growth in the assay on SN12C renal (10 µM unless noted) was 104%; with UO-31 renal (10 µM unless noted) it was 79.9%; in the assay with TK-10 renal (10 µM unless noted), 108%; in the assay with ACHN renal, 101%; with CAKI-1 renal, 95%; in the assay with A498 renal (10 µM unless noted), 117%. Besides, the growth was 91.1% in the assay on CCRF-CEM leukemia and 46.5% in the assay with MOLT-4 leukemia (10 µM unless noted).

In the case of `Fc1ccc(NC(c2ccc(F)cc2)C2CCN(CCCCc3ccccc3)CC2)cc1` (centres undefined), the growth in the assay with HCT-15 colon (10 µM unless noted) is 29.3%; in the assay on HT29 colon (10 µM unless noted), 3.89% (active); with SNB-75 CNS (10 µM unless noted), 63.4%; with SNB-19 CNS (10 µM unless noted), 50%; with U251 CNS, 16.6%; in the assay with PC-3 prostate (10 µM unless noted), 35%. Further, the growth in the assay with SK-MEL-5 melanoma (10 µM unless noted) is -3.5% (active); in the assay with UACC-62 melanoma (10 µM unless noted), 26%; in the assay with LOX IMVI melanoma (10 µM unless noted), 11.3%; in the assay on SK-MEL-28 melanoma (10 µM unless noted), 60.1%; in the assay on SK-MEL-2 melanoma (10 µM unless noted), 69.6%; in the assay on EKVX NSCLC (10 µM unless noted), 52.9%. Moreover, the growth in the assay with SN12C renal (10 µM unless noted) was 29%; in the assay with UO-31 renal (10 µM unless noted), 38.8%; in the assay on TK-10 renal (10 µM unless noted), 49%; in the assay on ACHN renal, 53.8%; in the assay with CAKI-1 renal, 49.1%; in the assay with A498 renal (10 µM unless noted) it was 17.2%. The values for the growth in the assay with CCRF-CEM leukemia and with MOLT-4 leukemia (10 µM unless noted) were 8.3% (active) and 4.36% (active), respectively.

`N#Cc1c(N)nnn1Cc1cc(=O)oc2ccc(O)cc12`: the growth was 110% in the assay with HCT-15 colon (10 µM unless noted); 102% in the assay with HT29 colon (10 µM unless noted); 100% in the assay on SNB-75 CNS (10 µM unless noted); 102% with SNB-19 CNS (10 µM unless noted); 103% in the assay on U251 CNS; 97.3% in the assay on PC-3 prostate (10 µM unless noted). For the same compound, the growth with SK-MEL-5 melanoma (10 µM unless noted) was 97.9%; in the assay with UACC-62 melanoma (10 µM unless noted), 99.9%; in the assay with LOX IMVI melanoma (10 µM unless noted) it was 102%; in the assay on SK-MEL-28 melanoma (10 µM unless noted), 112%; in the assay on SK-MEL-2 melanoma (10 µM unless noted), 117%; with EKVX NSCLC (10 µM unless noted) it was 117%. In addition, the growth was 106% with SN12C renal (10 µM unless noted); 90.5% in the assay with UO-31 renal (10 µM unless noted); 104% with TK-10 renal (10 µM unless noted); 106% with ACHN renal; 107% in the assay with CAKI-1 renal; 102% with A498 renal (10 µM unless noted). In addition, the results for the growth in the assay on CCRF-CEM leukemia and in the assay on MOLT-4 leukemia (10 µM unless noted) were 93.8% and 109%, respectively.
